Test results as given in PubChem BioAssay (EPA / NIEHS).
Active and inactive are the calls of the source. The calls were made as follows: active = hit-call score of the fitted dose curve at least 0.9, where 1 is the maximum; inactive = score below 0.9.

Assay: APR_HepG2_MitoticArrest_1hr: Apredica 1-hour HepG2 Assay for Mitotic Arrest (AID 2282672)
Conditions: high-content imaging, actives raise or lower the signal
Protocol: APR_HepG2_1hr is a cell-based, multiplexed-readout assay that uses HepG2, a human liver cell line, with measurements taken at 1 hour after chemical dosing in a 384-well plate.APR_HepG2_MitoticArrest_1hr is one of 10 assay component(s) measured or calculated from the APR_HepG2_1hr assay. It is designed to make measurements of cell phenotype, a form of morphology reporter, as detected with fluorescence intensity signals by HCS Fluorescent Imaging technology.Data from the assay component APR_HepG2_MitoticArrest_1hr was analyzed into 1 assay endpoint. This assay endpoint, APR_HepG2_MitoticArrest_1hr, was analyzed with bidirectional fitting relative to DMSO as the negative control and baseline of activity. Using a type of morphology reporter, measures of protein for gain or loss-of-signal activity can be used to understand the signaling at the pathway-level as they relate to the gene . Furthermore, this assay endpoint can be referred to as a primary readout, because this assay has produced multiple assay endpoints where this one serves a signaling function. To generalize the intended target to other relatable targets, this assay endpoint is annotated to the cell cycle intended target family, where the subfamily is arrest.
Cells were treated with dimethyl sulfoxide (DMSO) as a solvent control at a final concentration of 0.5% v/v or with compounds in DMSO with a resulting final DMSO concentration of 0.5% v/v. Compound treatment was done at concentrations of 0.39, 0.78, 1.56, 3.12, 6.24, 12.5, 25, 50, 100, and 200 uM in duplicate on each plate. Cells were treated with compounds for 1, 24, or 72 hr. Carbonyl […] m-chloro-phenylhydrazone (CCCP) and taxol were used as positive controls for mitochondrial function and cytoskeletal stability, respectively; DMSO served as the negative control for this experiment. Cells were fixed by the direct addition of 50 uL formaldehyde in Hank's Balanced Salt Solution (HBSS) to a final concentration of 3.7%. After incubation in the fixation medium for 30 min at room temperature (293-298 K), cells were rinsed twice with HBSS and treated with cell permeabilization buffer (16 uL of 0.5% Triton X-100) for 10 min at room temperature (293-298 K) before labeling. For mitochondrial membrane potential and mitochondrial measurements, pre-fixed cells were incubated with 50 uL of MitoTracker Red CMXRos (Invitrogen) at a concentration of 250 nM for 30 min before fixation. In the remaining cases, post-fixed cells were labeled by incubation with a multiplexed mixture of primary antibodies in HBSS for 60 min at room temperature (293-298 K) to detect immunoreactivity of c-Jun (1:500), phospho-histone H3 (1:100), phospho-histone H2A.x (1:200), p53 (1:400), alpha-tubulin (1:200) and Hoechst 33342 (2 ug/mL). Cells were labeled for multiplexed imaging on two separate plates: a) Hoechst 33342, MitoTracker Red, phospho-histone H3, and alpha-tubulin, and b) Hoechst 33342, phospho-histone H2A.x, and c-Jun. A final rinse with HBSS (50 uL) was performed before analysis. The primary and secondary antibodies for the proteins were phospho-histone H3 (rabbit anti-phospho-histone H3 and FITC-donkey anti-rabbit IgG), phospho-histone H2A.x (mouse anti-phospho-histone H2A.x and FITC-donkey anti-mouse IgG), c-Jun (rabbit anti-phospho-c-Jun and Cy3-donkey anti-rabbit IgG), p53 (sheep anti-p53 and Cy5-donkey anti-sheep IgG), alpha-tubulin (mouse anti-alpha-tubulin and Cy5-donkey anti-mouse IgG). These antibodies are available as the CellCiphr HepG2 assay kit (Millipore).Digital images of each well were captured using a Cellomics ArrayScan VTI (Thermo Scientific Cellomics) (0.8 NA objective, 0.63x optical coupler, and XF-93 filter set) at 20x magnification. The images were acquired using the autofocus feature of the ArrayScan instrument, which entails the following steps. First, the camera focuses on channel 1 (Hoechst 33342), where nuclei are identified. Second, a Z offset of 1 um is used for capturing mitochondria (MitoTracker Red). […]

Structure (SMILES) | outcome | AC50
CNC(=O)Oc1ccccc1OC(C)C | inactive | –
CC(C)OC(=O)Nc1cccc(Cl)c1 | inactive | –
N#CN | inactive | –
CCc1ccc(C(=O)NN(C(=O)c2cc(C)cc(C)c2)C(C)(C)C)cc1 | inactive | –
CCC(C)Nc1c([N+](=O)[O-])cc(C(C)(C)C)cc1[N+](=O)[O-] (stereo not given) | inactive | –
CC(C)(C)C(O)/C(=C\c1ccc(Cl)cc1Cl)n1cncn1 (stereo not given) | inactive | –
[2H]C1([2H])[n+]2ccccc2-c2cccc[n+]2C1([2H])[2H] | inactive | –
CC(C)(C)C(O)C(Oc1ccc(Cl)cc1)n1cncn1 (stereo not given) | inactive | –
COC(=O)c1ccccc1S(=O)(=O)NC(=O)Nc1nc(C)nc(OC)n1 | inactive | –
OCCOc1ccccc1 | inactive | –
O=[N+]([O-])/N=C1\NCCN1Cc1ccc(Cl)nc1 | inactive | –
COP(=S)(OC)Oc1ccc(SC)c(C)c1 | inactive | –
COc1nn(CSP(=S)(OC)OC)c(=O)s1 | inactive | –
N#Cc1c(Cl)c(Cl)c(Cl)c(C#N)c1Cl | – | 8.28 µM (active)
O=C(NC(=O)c1c(F)cccc1F)Nc1ccc(OC(F)(F)C(F)OC(F)(F)F)c(Cl)c1 (stereo not given) | inactive | –
CCC(C)(NC(=O)c1cc(Cl)c(C)c(Cl)c1)C(=O)CCl (stereo not given) | inactive | –
Oc1cc(Cl)ccc1Oc1ccc(Cl)cc1Cl | inactive | –
CNC(=O)CSP(=S)(OC)OC | inactive | –
COP(=S)(OC)Oc1ccc([N+](=O)[O-])cc1 | inactive | –
O=C(Nc1ccccc1)Nc1cnns1 | inactive | –

Structure (SMILES) | outcome | AC50
CC(C)N(C(=O)COc1nnc(C(F)(F)F)s1)c1ccc(F)cc1 | inactive | –
COc1cc(OC)nc(NC(=O)NS(=O)(=O)c2cc(NC=O)ccc2C(=O)N(C)C)n1 | inactive | –
CCN(CC)C(=O)SCc1ccc(Cl)cc1 | inactive | –
Cc1[nH]c(=O)n(C(C)(C)C)c(=O)c1Cl | inactive | –
O=C(O)COc1ccc(Cl)cc1Cl | inactive | –
CCOc1nc(NC)nc(NC(=O)NS(=O)(=O)c2ccccc2C(=O)OC)n1 | inactive | –
CN1CSC(=S)N(C)C1 | inactive | –
ClC1C(Cl)C(Cl)C(Cl)C(Cl)C1Cl (stereo not given) | inactive | –
O=C(O)CCCOc1ccc(Cl)cc1Cl | inactive | –
COP(=O)(OC)OC=C(Cl)Cl | inactive | –
Oc1ccc(Cl)cc1Cc1ccccc1 | inactive | –
Clc1ccccc1-c1nnc(-c2ccccc2Cl)nn1 | inactive | –
CCOC1Oc2ccc(OS(C)(=O)=O)cc2C1(C)C (stereo not given) | inactive | –
CNC(=O)/C=C(\C)OP(=O)(OC)OC | inactive | –
CCC(C)(C)C(=O)OC1=C(c2ccc(Cl)cc2Cl)C(=O)OC12CCCCC2 | inactive | –
CNC(=O)Oc1cccc(N=CN(C)C)c1 | inactive | –
CCCN(CCC)c1c([N+](=O)[O-])cc(C(F)(F)F)cc1[N+](=O)[O-] | inactive | –
O=S(=O)(O)C(F)(F)C(F)(F)C(F)(F)C(F)(F)C(F)(F)C(F)(F)C(F)(F)C(F)(F)F | inactive | –
CCS(=O)(=O)c1cccnc1S(=O)(=O)NC(=O)Nc1nc(OC)cc(OC)n1 | inactive | –
CC[C@H](C)[C@H]1O[C@]2(C=C[C@@H]1C)C[C@@H]1C[C@@H](C/C=C(\C)[C@@H](O[C@H]3C[C@H](OC)[C@@H](O[C@H]4C[C@H](OC)[C@@H](O)[C@H](C)O4)[C@H](C)O3)[C@@H](C)/C=C/C=C3\CO[C@@H]4[C@H](O)C(C)=C[C@@H](C(=O)O1)[C@]34O)O2 (tested in a mixture with another compound) | – | 12.6 µM (active)
